This is one part of a sample in which hits are shown more often than they occur.
ID4 SMM = binders of human ID4 protein; small molecule microarray, Flag-ID4 binding, fluorescence F/B; calls only; 31,000 compounds, 1.2% hits; AID 624137; call rule not given here;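 note: a binder raises fluorescence above local background on the spot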
Target sequence (P47928 whole entry, looked up): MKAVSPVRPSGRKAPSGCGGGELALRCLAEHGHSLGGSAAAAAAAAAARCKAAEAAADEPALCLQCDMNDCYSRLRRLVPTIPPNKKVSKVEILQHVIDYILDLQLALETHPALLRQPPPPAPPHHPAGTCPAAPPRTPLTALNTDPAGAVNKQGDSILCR
Active calls of the source: *; i = inactive; + = active, no number.

SMILES	ID4 SMM
COC(=O)c1c2oc(c1C(=O)OC)C(=O)N[C@@H](Cc1ccccc1)Cn1cc(nn1)CNC(=O)[C@H](Cc1ccccc1)NC(=O)N[C@@H](CO)CC2	i
CC(NS(=O)(=O)c1ccc(F)cc1)C(=O)Nc1ccc(Oc2ccccc2)cc1 (stereo not drawn)	i
Cc1ccc(S(=O)(=O)N2CCN(Cc3cccc(OCCO)c3)CC2)cc1	+
COC(=O)C(C(C)c1c[nH]c2ccccc12)[N+](=O)[O-] (stereo not drawn)	i
Cc1nn(C(C)(C)C)c(OC(=O)c2ccc(Cl)cc2)c1S(=O)(=O)c1ccccc1	i
N#Cc1c(NC(=O)Cn2c(=O)oc3ccccc32)oc(-c2ccccc2)c1-c1ccccc1	+
CCOC(=O)CSc1nnc2c3ccccc3n(C)c2n1	i
Cc1cccnc1NCC(O)COc1ccccc1 (stereo not drawn)	+
O=C(Cn1nnc2ccccc21)c1ccc(Oc2ccc([N+](=O)[O-])cc2)cc1	i
CNC[C@@H]1Oc2ccc(NS(C)(=O)=O)cc2CC(=O)N([C@@H](C)CO)C[C@H]1C	i
Cc1cc(C)nc(NS(=O)(=O)c2ccc(NC(=O)c3ccc(-c4ccccc4)cc3)cc2)n1	i
COC(=O)Cc1c(C)nc2nc(NCc3ccccc3)[nH]n2c1=O	i
C[C@@H]1CN([C@H](C)CO)C(=O)c2cc(NC(=O)CCCN(C)C)ccc2O[C@H]1CN(C)C(=O)Nc1cccc2ccccc12	i
CC/C=C\C/C=C\C/C=C\CCCCCCCCCC(=O)O	i
CCOc1ccc(N2C(=O)/C(=C/c3ccc(F)cc3)N=C2SC(CC)C(=O)N2CCOCC2)cc1 (stereo not drawn)	i
O=C1NCC(=O)N2[C@@H]1C[C@@H](C(=O)NCc1ccc(F)cc1)[C@H]2c1cccc(OCCO)c1	+
C[C@@H]1CN([C@H](C)CO)C(=O)c2cc(-c3ccncc3)cnc2O[C@H]1CN(C)Cc1ccc(F)cc1	i
CCC1(C)Cc2c(sc3nc(SC)nc(SCC(=O)Nc4cccc(Cl)c4)c23)CO1 (stereo not drawn)	i
COc1c(O)cc2occ(-c3ccccc3O)c(=O)c2c1O	i
C[C@H]1CN([C@@H](C)CO)C(=O)c2cc(-c3ccc(C(=O)N(C)C)cc3)cnc2O[C@@H]1CN(C)C	i
Cc1cc(NC(=O)CSc2nnnn2-c2ccccc2)ccc1Cl	i
O=C(CCCC(=O)Nc1ccccc1)Nc1ccccc1	i
C[C@H](CO)N1C[C@H](C)[C@@H](CN(C)Cc2cncnc2)Oc2ncc(C#Cc3ccccn3)cc2C1=O	+
Cc1cc(C)c(NC(=O)CN(c2cccc3ccccc23)S(C)(=O)=O)c(C)c1	i
C[C@@H]1CN([C@H](C)CO)C(=O)c2cc(C3=CCCCC3)cnc2O[C@H]1CN(C)Cc1ccc(C(=O)O)cc1	+
SMILES	ID4 SMM
C[C@@H]1CN([C@@H](C)CO)C(=O)c2cc(NC(=O)CCCN(C)C)ccc2O[C@H]1CN(C)C(=O)Nc1cccc2ccccc12	+
O=C(C1=C[C@@H](c2ccc3c(c2)Cc2ccccc2-3)C[C@@H](OCCCCO)O1)N1CCN(Cc2ccc3c(c2)OCO3)CC1	i
COC(=O)COc1cccc(NC(=O)c2ccc(C)cc2)c1	i
COC(=O)CCC(=O)Nc1ccc(C(N)=O)cc1	i
CCOc1ccc(NC(=O)C(C)n2nc([N+](=O)[O-])c(Br)c2C)cc1 (stereo not drawn)	i
CCc1cc(-c2n[nH]c(C)c2-c2nc(C)cs2)c(O)cc1OCc1ccc([N+](=O)[O-])cc1	i
NC(=O)c1c(NC(=O)Cn2c(=O)oc3ccccc32)sc2c1CCCC2	i
Cc1cc(OCc2nc3ccccc3s2)ccc1NC(=O)Nc1cccc(Cl)c1	i
Cc1cccnc1NC(=O)C(C)Oc1ccccc1 (stereo not drawn)	i
COc1ccc(-c2cc(C)nc(SCC(=O)Nc3cccc(Cl)c3Cl)n2)cc1	+
COc1cccc2cc(C(=O)C3C(=O)C(=O)N(c4nc(C)c(C)s4)C3c3ccco3)oc12 (stereo not drawn)	i
Cc1c(C(=O)C2C(=O)C(=O)N(Cc3cccnc3)C2c2ccccn2)cnn1-c1ccccc1 (stereo not drawn)	+
CNC[C@H]1Oc2ccc(NC(=O)CCN3CCOCC3)cc2CC(=O)N([C@@H](C)CO)C[C@@H]1C	+
C[C@@H]1CN([C@@H](C)CO)C(=O)c2cc(NS(=O)(=O)c3ccccc3)ccc2O[C@@H](C)CCCCO[C@H]1CN(C)C(=O)c1ccncc1	i
COc1cccc(OCC(=O)Nc2cccc(Oc3ccc4c(c3)C(=O)NC4=O)c2)c1	i
Cc1cccc(C(=O)NCc2n[nH]c(=S)n2-c2ccccc2)c1	+
Cc1ccc(CC(CC(=O)O)C(=O)Nc2ccccc2I)cc1 (stereo not drawn)	i
Cc1cc(NC(=O)CN(c2c(C)cccc2C)S(C)(=O)=O)ccc1Br	i
C[C@H](CO)N1C[C@H](C)[C@@H](CN(C)Cc2ccccc2C(=O)O)Oc2ncc(C3=CCCCC3)cc2C1=O	+
COC(=O)c1ccc(Cl)c(NC(=O)CN(c2ccc(I)cc2)S(C)(=O)=O)c1	i
Cn1c(SCC(=O)Nc2ccc(Oc3ccccc3)cc2)nnc1-c1ccncc1	i
Cc1sc(NC(=O)c2cc(-c3ccccn3)nc3ccccc23)c(C(=O)NC2CCCCC2)c1C	i
CNC[C@@H]1Oc2ccc(NS(=O)(=O)c3cccs3)cc2CC(=O)N([C@H](C)CO)C[C@@H]1C	i
Cc1ccc(F)cc1S(=O)(=O)N1CCN(Cc2cccc(OCCO)c2)CC1	i
C[C@H](CO)N1C[C@H](C)[C@@H](CN(C)CC2CCCC2)Oc2ncc(-c3ccc(C#N)cc3)cc2C1=O	i
SMILES	ID4 SMM
COc1ccc(-c2cc(=O)[nH]c(SCC(=O)Nc3cccc(Cl)c3C)n2)cc1	i
Cn1nnnc1SCC(=O)Nc1cccc(C(=O)O)c1	i
O=C(CN1C(=O)c2ccccc2S1(=O)=O)Nc1ccccc1Br	i
CNC(=O)CN(c1ccc(Br)cc1)S(=O)(=O)c1ccc(C)cc1	i
O=C(CSc1nc2ncccc2[nH]1)Nc1ccccc1Cl	i
O=c1c(C=Nc2ccccc2)c(O)c2c(n1-c1ccccc1)CCCC2	i
O=C(CSc1nnc(-c2ccc([N+](=O)[O-])cc2)n1-c1ccccc1)Nc1ccc(Cl)cc1	i
CCCN(C)C[C@H]1Oc2ncc(-c3cccc(C(=O)N(C)C)c3)cc2C(=O)N([C@H](C)CO)C[C@@H]1C	i
COc1ccc(OC)c(NC(=O)C(=O)NCc2ccco2)c1	i
COc1ccc2nc(Nc3nc(CSc4ccc(Cl)cc4)cc(=O)[nH]3)nc(C)c2c1	i
COc1ccc(C(=O)COc2ccc(NC(=O)c3ccccc3[N+](=O)[O-])cc2)cc1	i
CNC[C@@H]1Oc2cc(Br)ccc2S(=O)(=O)N([C@H](C)CO)C[C@H]1C	i

High-throughput results as filed in PubChem BioAssay.
